# Data reported in publication PMC7862700, “An all-to-all approach to the identification of sequence-specific readers for epigenetic DNA modifications on cytosine”.
# What was measured:
# Experiment in all cases: DAPPL (digital affinity profiling via proximity ligation, sequencing); 10 mM Tris-HCl pH 7.5, 50 mM NaCl, 1 mM DTT, 4% glycerol, room temperature, 30 min; GST-TFs on glutathione beads, 16-mer random dsDNA library, 0.1% formaldehyde crosslink after washing; high values mean tight binding
# [1] = target: T1, FEV (Homo sapiens, UniProt Q99581 1-238); conditions: protein: recombinant; tags: N-terminal GST; dsDNA, one strand shown
# T1 sequence: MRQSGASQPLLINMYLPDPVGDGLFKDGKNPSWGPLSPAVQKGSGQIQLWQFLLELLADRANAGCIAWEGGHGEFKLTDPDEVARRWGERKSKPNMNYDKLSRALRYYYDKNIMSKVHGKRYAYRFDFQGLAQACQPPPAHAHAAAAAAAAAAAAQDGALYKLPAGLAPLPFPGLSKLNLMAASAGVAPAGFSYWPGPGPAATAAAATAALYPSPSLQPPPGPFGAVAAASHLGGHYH
# Summary of the method: (§1)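 Binding signal is given per hexamer as its read frequency for a factor divided by its frequency in the tag-only sample. GST-fused human transcription factors were expressed in yeast, captured on glutathione beads, barcoded with DNA and pooled with that sample, then incubated with 200 nmole of a 16-mer random double-stranded DNA library in Tris/NaCl/DTT/glycerol buffer for 30 min at room temperature. The pools were then washed, crosslinked, proximity-ligated, amplified by PCR and sequenced on an Illumina NextSeq500.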
# [2] = target: ETV5 (Homo sapiens, UniProt P41161 1-510); conditions: protein: recombinant; tags: N-terminal GST; dsDNA, one strand shown
# Summary of the method: as §1
# [3] = target: HSF1 (Homo sapiens, UniProt Q00613 1-529); conditions: protein: recombinant; tags: N-terminal GST; chain copies: 3; dsDNA, one strand shown
# Summary of the method: as §1
# [4] = target: T2, SPIC (Homo sapiens, UniProt Q8N5J4 1-248); conditions: protein: recombinant; tags: N-terminal GST; dsDNA, one strand shown
# T2 sequence: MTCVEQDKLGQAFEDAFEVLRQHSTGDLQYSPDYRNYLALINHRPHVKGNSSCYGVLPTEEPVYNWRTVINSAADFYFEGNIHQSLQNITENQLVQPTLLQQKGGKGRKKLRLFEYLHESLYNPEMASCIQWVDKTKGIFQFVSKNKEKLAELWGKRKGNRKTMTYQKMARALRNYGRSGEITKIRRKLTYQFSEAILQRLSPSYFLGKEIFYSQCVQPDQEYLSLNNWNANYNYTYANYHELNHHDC
# Summary of the method: as §1
# [5] = target: ELF4 (Homo sapiens, UniProt Q99607 1-663); conditions: protein: recombinant; tags: N-terminal GST; dsDNA, one strand shown
# Summary of the method: as §1
# [6] = target: T3, ELK4 (Homo sapiens, UniProt P28324-2 1-405); conditions: protein: recombinant; tags: N-terminal GST; dsDNA, one strand shown
# T3 sequence: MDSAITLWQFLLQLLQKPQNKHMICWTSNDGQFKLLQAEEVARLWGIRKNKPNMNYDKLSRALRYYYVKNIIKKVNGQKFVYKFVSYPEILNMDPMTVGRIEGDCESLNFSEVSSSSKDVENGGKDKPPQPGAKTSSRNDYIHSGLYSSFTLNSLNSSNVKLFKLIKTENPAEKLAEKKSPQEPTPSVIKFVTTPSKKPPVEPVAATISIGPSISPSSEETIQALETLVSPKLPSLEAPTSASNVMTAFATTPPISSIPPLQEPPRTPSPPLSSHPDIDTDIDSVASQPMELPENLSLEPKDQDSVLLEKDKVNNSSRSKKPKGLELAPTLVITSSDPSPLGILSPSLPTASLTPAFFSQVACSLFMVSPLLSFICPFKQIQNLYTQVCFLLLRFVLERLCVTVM
# Summary of the method: as §1
# [7] = target: T4, ETV2 (Homo sapiens, UniProt O00321 1-342); conditions: protein: recombinant; tags: N-terminal GST; dsDNA, one strand shown
# T4 sequence: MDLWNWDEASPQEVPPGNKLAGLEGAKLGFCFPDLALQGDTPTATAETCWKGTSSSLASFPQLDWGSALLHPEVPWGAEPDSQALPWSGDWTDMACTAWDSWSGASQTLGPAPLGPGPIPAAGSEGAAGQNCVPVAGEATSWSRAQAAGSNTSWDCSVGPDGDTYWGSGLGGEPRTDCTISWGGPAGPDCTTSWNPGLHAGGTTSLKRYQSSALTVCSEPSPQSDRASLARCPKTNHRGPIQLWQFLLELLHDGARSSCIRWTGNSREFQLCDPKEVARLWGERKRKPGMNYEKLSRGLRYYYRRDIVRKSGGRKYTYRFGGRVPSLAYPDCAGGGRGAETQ
# Summary of the method: as §1
# [8] = target: T5, ELF3 (Homo sapiens, UniProt P78545 1-371); conditions: protein: recombinant; tags: N-terminal GST; dsDNA, one strand shown
# T5 sequence: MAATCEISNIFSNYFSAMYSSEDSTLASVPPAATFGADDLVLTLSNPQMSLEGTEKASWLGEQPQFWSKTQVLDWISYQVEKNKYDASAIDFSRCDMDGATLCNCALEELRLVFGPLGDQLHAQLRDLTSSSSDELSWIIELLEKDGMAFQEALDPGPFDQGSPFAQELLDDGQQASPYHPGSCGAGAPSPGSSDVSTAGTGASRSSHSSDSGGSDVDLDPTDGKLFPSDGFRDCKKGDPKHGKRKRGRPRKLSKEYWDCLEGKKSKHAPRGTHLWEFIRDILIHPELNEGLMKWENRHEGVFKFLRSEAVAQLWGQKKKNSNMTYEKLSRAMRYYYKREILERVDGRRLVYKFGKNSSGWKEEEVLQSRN
# Summary of the method: as §1
# [9] = target: CRX (Homo sapiens, UniProt O43186 1-299); conditions: protein: recombinant; tags: N-terminal GST; dsDNA, one strand shown
# Summary of the method: as §1
# [10] = target: ETV1 (Homo sapiens, UniProt P50549 1-477); conditions: protein: recombinant; tags: N-terminal GST; dsDNA, one strand shown
# Summary of the method: as §1
# [11] = target: T6, ERF (Homo sapiens, UniProt P50548 1-548); conditions: protein: recombinant; tags: N-terminal GST; dsDNA, one strand shown
# T6 sequence: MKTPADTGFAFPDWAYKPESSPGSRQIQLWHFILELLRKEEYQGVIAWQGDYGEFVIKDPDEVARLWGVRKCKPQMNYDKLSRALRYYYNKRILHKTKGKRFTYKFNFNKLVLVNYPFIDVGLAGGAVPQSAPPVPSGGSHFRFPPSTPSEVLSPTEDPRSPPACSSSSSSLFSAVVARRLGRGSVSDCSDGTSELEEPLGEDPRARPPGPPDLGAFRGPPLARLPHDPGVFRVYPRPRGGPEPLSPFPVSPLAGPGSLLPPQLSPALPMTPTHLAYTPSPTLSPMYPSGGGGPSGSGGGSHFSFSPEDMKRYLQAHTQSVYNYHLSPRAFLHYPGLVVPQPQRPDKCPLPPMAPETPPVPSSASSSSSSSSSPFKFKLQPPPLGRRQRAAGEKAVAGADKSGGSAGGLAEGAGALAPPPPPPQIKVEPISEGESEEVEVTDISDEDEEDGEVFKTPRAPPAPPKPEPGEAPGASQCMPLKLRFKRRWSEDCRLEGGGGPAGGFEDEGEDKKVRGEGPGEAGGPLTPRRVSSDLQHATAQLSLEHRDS
# Summary of the method: as §1
# [12] = target: T7, ETV3L (Homo sapiens, UniProt Q6ZN32 1-361); conditions: protein: recombinant; tags: N-terminal GST; dsDNA, one strand shown
# T7 sequence: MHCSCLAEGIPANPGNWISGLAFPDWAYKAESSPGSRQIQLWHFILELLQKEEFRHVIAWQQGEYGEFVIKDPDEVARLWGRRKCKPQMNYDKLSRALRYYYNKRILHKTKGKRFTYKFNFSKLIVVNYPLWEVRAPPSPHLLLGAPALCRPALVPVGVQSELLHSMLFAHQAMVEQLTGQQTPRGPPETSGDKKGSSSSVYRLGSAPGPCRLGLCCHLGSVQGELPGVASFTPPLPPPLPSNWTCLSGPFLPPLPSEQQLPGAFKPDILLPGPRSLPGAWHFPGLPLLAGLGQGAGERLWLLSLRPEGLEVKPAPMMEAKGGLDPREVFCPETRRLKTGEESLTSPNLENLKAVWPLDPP
# Summary of the method: as §1
# [13] = target: T8, ETS2 (Homo sapiens, UniProt P15036 1-469); conditions: protein: recombinant; tags: N-terminal GST; dsDNA, one strand shown
# T8 sequence: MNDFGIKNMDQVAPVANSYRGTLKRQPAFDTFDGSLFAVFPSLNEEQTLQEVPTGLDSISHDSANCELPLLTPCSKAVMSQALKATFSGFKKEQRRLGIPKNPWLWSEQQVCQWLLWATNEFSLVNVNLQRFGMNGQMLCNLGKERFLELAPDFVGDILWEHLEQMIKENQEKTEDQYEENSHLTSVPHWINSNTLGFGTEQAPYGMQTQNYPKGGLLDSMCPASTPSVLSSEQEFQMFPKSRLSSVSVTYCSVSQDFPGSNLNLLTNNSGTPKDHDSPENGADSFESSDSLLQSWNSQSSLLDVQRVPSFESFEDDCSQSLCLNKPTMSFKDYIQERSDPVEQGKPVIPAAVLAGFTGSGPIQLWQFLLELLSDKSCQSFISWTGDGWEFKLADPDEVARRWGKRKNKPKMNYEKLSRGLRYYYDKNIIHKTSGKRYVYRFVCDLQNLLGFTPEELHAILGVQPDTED
# Summary of the method: as §1
# [14] = target: T9, SPDEF (Homo sapiens, UniProt O95238 1-335); conditions: protein: recombinant; tags: N-terminal GST; dsDNA, one strand shown
# T9 sequence: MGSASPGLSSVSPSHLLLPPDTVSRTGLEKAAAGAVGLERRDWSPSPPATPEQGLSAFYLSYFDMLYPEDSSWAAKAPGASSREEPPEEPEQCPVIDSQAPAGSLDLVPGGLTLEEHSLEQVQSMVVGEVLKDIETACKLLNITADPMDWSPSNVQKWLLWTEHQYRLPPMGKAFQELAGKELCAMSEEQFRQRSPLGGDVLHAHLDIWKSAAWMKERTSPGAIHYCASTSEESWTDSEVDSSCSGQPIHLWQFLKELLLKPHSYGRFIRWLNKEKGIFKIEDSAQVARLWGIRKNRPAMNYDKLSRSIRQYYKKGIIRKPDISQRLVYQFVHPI
# Summary of the method: as §1
# [15] = target: T10, ETV7 (Homo sapiens, UniProt Q9Y603 1-341); conditions: protein: recombinant; tags: N-terminal GST; dsDNA, one strand shown
# T10 sequence: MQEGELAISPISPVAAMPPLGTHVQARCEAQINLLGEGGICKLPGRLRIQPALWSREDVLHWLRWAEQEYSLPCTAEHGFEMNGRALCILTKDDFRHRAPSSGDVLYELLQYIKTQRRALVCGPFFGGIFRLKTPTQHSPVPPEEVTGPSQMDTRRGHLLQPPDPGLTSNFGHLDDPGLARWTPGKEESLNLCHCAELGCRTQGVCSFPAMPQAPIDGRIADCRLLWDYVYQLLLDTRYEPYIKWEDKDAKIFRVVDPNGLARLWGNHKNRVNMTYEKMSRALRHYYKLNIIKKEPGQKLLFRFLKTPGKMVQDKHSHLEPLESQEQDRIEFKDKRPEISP
# Summary of the method: as §1
# [16] = target: T11, ELF5 (Homo sapiens, UniProt Q9UKW6-2 1-255); conditions: protein: recombinant; tags: N-terminal GST; dsDNA, one strand shown
# T11 sequence: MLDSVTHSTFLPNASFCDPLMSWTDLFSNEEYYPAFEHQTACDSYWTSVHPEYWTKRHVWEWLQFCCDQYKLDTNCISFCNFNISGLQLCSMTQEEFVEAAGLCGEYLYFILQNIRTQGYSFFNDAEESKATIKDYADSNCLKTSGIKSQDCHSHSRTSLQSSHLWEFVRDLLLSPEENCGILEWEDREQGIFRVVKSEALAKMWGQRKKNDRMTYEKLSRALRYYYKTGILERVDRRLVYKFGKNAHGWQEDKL
# Summary of the method: as §1
# [17] = target: T12, ETV3 (Homo sapiens, UniProt P41162-2 1-143); conditions: protein: recombinant; tags: N-terminal GST; dsDNA, one strand shown
# T12 sequence: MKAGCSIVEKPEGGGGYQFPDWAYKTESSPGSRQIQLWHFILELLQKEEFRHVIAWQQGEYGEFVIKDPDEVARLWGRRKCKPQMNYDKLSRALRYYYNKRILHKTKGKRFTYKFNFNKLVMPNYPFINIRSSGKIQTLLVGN
# Summary of the method: as §1
# [18] = target: ETV6 (Homo sapiens, UniProt P41212 1-452); conditions: protein: recombinant; tags: N-terminal GST; dsDNA, one strand shown
# Summary of the method: as §1
# ETV5, sequence (P41161 whole entry): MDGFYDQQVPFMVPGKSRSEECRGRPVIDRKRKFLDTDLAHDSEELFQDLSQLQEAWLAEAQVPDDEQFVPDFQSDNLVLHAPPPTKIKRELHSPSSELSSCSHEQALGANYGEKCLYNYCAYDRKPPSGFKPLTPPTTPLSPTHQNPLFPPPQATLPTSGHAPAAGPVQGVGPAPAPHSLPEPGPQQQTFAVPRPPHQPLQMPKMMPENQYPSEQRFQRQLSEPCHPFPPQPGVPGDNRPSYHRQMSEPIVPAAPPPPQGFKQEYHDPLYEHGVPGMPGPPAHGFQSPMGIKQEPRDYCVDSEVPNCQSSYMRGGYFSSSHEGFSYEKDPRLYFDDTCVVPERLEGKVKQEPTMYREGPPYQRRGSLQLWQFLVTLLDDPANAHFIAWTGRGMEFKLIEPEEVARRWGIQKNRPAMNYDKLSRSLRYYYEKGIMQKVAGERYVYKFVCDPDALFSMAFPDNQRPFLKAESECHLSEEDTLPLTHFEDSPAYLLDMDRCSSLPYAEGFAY
# HSF1, sequence (Q00613 whole entry): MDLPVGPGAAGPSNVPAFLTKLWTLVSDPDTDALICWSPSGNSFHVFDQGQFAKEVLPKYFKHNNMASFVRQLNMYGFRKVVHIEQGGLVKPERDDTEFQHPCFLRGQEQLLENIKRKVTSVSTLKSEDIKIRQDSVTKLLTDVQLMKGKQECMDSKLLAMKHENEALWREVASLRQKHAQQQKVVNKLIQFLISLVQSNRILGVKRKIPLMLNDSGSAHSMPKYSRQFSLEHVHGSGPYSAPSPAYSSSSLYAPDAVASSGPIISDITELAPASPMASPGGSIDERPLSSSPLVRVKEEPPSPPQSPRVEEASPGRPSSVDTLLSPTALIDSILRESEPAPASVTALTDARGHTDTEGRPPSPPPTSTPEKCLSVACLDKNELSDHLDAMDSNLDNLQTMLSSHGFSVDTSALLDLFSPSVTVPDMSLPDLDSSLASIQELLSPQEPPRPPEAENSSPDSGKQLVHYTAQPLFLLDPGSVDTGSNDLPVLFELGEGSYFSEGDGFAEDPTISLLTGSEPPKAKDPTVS
# CRX, sequence (O43186 whole entry): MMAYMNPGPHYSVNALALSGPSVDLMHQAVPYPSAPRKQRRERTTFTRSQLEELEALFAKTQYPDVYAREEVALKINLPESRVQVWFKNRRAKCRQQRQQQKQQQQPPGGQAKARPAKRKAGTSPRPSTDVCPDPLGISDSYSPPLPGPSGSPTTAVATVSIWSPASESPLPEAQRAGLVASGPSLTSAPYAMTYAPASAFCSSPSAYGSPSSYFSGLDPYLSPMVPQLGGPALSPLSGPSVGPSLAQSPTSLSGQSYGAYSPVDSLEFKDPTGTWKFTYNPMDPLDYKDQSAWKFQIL
# ETV6, sequence (P41212 whole entry): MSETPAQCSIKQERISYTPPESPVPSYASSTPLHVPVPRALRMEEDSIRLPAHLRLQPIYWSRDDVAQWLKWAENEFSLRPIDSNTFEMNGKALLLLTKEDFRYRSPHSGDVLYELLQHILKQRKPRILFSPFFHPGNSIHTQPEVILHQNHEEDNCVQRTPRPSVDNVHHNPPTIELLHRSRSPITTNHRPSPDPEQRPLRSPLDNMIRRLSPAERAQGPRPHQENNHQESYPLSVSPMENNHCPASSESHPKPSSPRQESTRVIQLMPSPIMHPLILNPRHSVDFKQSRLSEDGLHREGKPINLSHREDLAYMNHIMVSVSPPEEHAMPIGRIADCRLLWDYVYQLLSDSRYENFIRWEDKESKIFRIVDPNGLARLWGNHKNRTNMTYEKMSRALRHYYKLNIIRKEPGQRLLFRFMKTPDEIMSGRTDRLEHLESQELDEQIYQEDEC
# ETV1, sequence (P50549 whole entry): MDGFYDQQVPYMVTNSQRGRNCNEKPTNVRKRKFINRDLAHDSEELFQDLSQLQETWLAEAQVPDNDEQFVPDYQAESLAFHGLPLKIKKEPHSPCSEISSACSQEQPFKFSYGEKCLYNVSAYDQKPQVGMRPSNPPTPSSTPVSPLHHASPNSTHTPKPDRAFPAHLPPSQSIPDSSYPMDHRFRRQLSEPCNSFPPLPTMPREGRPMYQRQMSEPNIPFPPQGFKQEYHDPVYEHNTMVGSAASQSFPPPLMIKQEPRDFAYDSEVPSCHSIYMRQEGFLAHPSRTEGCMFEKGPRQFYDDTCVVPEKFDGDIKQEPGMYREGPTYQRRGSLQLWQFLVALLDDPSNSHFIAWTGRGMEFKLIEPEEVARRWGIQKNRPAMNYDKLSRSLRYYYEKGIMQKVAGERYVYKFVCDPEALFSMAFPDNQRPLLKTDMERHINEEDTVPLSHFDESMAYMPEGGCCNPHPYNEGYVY
# ELF4, sequence (Q99607 whole entry): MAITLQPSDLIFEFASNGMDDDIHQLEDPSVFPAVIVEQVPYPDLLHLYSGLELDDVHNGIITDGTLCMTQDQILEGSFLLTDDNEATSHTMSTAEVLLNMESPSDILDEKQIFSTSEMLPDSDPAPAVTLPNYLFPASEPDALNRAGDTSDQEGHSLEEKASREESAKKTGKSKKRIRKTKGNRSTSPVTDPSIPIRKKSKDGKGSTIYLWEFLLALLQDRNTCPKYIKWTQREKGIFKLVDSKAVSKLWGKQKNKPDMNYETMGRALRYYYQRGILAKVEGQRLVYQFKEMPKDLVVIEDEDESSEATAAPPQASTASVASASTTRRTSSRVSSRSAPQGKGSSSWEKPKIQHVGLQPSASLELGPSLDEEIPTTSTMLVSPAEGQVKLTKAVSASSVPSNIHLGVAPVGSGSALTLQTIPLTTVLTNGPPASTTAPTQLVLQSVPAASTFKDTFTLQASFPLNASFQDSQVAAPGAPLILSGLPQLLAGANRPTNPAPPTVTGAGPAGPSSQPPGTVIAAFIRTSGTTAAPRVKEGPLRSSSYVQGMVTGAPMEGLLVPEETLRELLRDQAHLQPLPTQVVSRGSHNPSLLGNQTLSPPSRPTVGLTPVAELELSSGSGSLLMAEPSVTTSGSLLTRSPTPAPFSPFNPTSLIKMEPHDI
sequence,measurement,setting,value
AACATA,binding signal,[1],"1.2 fold enrichment (6-mer frequency, TF over GST control)"
same,binding signal,[2],"1.31 fold enrichment (6-mer frequency, TF over GST control)"
same,binding signal,[3],"1.36 fold enrichment (6-mer frequency, TF over GST control)"
same,binding signal,[4],"1.37 fold enrichment (6-mer frequency, TF over GST control)"
same,binding signal,[5],"1.3 fold enrichment (6-mer frequency, TF over GST control)"
same,binding signal,[6],"1.16 fold enrichment (6-mer frequency, TF over GST control)"
same,binding signal,[7],"1.38 fold enrichment (6-mer frequency, TF over GST control)"
same,binding signal,[8],"1.36 fold enrichment (6-mer frequency, TF over GST control)"
same,binding signal,[9],"1.3 fold enrichment (6-mer frequency, TF over GST control)"
same,binding signal,[10],"1.21 fold enrichment (6-mer frequency, TF over GST control)"
same,binding signal,[11],"1.32 fold enrichment (6-mer frequency, TF over GST control)"
same,binding signal,[12],"1.24 fold enrichment (6-mer frequency, TF over GST control)"
same,binding signal,[13],"1.23 fold enrichment (6-mer frequency, TF over GST control)"
same,binding signal,[14],"1.19 fold enrichment (6-mer frequency, TF over GST control)"
same,binding signal,[15],"1.31 fold enrichment (6-mer frequency, TF over GST control)"
same,binding signal,[16],"1.3 fold enrichment (6-mer frequency, TF over GST control)"
same,binding signal,[17],"1.27 fold enrichment (6-mer frequency, TF over GST control)"
same,binding signal,[18],"1.27 fold enrichment (6-mer frequency, TF over GST control)"
